Assays:
Experiment in all cases: MAPPIT interaction score (arbitrary units); higher = stronger binary interaction signal, active = hit call of the paper;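 active = MAPPIT score above the 99th percentile of random reference set scores in the same batch; inactive = at or below it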
[1] = test system: D; settings: MAPPIT configuration: N-N; pair source set: Finley_Y2H
[2] = test system: Eno; settings: MAPPIT configuration: N-N; pair source set: Lit-BM-16
[3] = test system: MESK2; settings: MAPPIT configuration: N-N; pair source set: Lit-BS-16
[4] = test system: Gmppa; settings: MAPPIT configuration: N-N; pair source set: Curagen_high_conf
[5] = test system: Mlf; settings: pair source set: Lit-BM-16
[6] = test system: Nost; settings: MAPPIT configuration: N-N; pair source set: Curagen_high_conf
[7] = test system: Nup50; settings: pair source set: Lit-BM-16
[8] = test system: Nup93-1; settings: MAPPIT configuration: N-N; pair source set: Curagen_low_conf
[9] = test system: apt; settings: MAPPIT configuration: N-N; pair source set: Curagen_low_conf
[10] = test system: PAN3; settings: MAPPIT configuration: N-N; pair source set: screen_1
[11] = test system: l(3)05822; settings: MAPPIT configuration: N-N; pair source set: screen_2
[12] = test system: mad2; settings: MAPPIT configuration: N-N; pair source set: Finley_Y2H
[13] = test system: PGAP5; settings: MAPPIT configuration: N-N; pair source set: Finley_Y2H
[14] = test system: Prx2; settings: MAPPIT configuration: N-N; pair source set: Curagen_high_conf
[15] = test system: Reph; settings: MAPPIT configuration: N-C; pair source set: Lit-BM-16
[16] = test system: RfC3; settings: pair source set: Lit-BM-16
[17] = test system: Sec24CD; settings: MAPPIT configuration: N-N; pair source set: Lit-BS-16
[18] = test system: Src64B; settings: MAPPIT configuration: N-N; pair source set: Lit-BS-16
[19] = test system: chn; settings: MAPPIT configuration: N-N; pair source set: Curagen_low_conf
[20] = test system: pan; settings: MAPPIT configuration: N-N; pair source set: Finley_Y2H
[21] = test system: su(Hw); settings: MAPPIT configuration: N-N; pair source set: DPIM
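Note: HEK293T cells with Epo stimulation, STAT-responsive firefly luciferase reporter, fold induction versus unstimulated cells divided by the larger fold induction of two negative controls lacking either bait or prey.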

SmB, sequence (chain, as listed by the source): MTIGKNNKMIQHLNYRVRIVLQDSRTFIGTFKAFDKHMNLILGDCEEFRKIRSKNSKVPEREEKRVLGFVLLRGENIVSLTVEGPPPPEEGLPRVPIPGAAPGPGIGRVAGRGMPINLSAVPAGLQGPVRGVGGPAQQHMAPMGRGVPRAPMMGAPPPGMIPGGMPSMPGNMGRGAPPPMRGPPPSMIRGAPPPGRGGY
Cyp1, sequence (chain, as listed by the source): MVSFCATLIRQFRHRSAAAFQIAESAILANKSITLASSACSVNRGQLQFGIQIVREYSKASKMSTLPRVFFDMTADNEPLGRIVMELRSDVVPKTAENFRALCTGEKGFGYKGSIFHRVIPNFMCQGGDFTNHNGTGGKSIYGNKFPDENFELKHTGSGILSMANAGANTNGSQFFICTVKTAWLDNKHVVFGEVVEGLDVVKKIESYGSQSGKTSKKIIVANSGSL
Pen, sequence (chain, as listed by the source): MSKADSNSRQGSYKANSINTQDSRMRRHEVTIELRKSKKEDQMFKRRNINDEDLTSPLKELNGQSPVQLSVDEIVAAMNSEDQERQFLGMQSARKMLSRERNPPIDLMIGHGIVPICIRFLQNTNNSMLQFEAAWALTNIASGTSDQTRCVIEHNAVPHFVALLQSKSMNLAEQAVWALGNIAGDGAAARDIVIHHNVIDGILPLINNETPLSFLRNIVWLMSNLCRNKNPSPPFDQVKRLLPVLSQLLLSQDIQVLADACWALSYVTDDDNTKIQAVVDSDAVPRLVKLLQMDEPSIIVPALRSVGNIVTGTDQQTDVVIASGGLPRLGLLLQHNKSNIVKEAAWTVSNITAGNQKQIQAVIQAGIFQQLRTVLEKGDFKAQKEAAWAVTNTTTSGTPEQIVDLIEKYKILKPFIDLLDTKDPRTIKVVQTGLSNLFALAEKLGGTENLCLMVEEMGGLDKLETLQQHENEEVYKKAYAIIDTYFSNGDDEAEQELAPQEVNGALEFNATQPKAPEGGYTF
Hrb98DE, sequence (chain, as listed by the source): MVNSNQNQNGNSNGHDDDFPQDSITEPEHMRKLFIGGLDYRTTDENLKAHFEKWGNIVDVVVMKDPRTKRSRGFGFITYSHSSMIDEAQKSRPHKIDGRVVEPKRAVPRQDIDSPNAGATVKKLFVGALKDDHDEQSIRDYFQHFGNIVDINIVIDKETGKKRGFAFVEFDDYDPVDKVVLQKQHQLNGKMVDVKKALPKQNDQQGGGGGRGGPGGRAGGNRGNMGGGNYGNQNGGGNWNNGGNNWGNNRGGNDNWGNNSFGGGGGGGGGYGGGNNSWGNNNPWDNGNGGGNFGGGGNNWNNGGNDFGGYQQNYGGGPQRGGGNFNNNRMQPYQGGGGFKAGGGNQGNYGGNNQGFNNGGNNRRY
RfC4, sequence (chain, as listed by the source): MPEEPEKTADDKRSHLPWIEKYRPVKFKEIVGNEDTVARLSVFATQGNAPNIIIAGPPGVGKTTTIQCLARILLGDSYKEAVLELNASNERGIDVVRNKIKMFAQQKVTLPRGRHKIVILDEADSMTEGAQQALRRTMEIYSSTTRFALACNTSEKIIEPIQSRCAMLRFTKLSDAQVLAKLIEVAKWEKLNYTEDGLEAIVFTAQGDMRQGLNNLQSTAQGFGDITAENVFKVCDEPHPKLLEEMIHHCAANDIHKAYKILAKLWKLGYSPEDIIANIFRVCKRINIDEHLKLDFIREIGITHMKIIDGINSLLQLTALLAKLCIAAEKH
Hsp83, sequence (chain, as listed by the source): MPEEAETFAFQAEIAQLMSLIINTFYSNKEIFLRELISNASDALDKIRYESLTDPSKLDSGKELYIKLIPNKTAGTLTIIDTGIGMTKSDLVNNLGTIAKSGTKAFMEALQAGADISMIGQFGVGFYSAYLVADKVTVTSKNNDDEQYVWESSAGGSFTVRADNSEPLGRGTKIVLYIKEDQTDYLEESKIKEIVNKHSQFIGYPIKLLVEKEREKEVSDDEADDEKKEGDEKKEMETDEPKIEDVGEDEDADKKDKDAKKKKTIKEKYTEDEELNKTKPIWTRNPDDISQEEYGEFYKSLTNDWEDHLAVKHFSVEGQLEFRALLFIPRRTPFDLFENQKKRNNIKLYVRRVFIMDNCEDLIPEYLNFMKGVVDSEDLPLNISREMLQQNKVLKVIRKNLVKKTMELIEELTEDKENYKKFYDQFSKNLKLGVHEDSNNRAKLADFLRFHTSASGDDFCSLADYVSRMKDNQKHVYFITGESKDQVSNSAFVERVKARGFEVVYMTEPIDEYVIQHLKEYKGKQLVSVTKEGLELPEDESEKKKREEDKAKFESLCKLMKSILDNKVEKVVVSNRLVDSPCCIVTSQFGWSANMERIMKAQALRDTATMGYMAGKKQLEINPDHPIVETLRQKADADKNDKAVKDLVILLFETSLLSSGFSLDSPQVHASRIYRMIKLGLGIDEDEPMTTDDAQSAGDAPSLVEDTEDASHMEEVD
Gmppb, sequence (chain, as listed by the source): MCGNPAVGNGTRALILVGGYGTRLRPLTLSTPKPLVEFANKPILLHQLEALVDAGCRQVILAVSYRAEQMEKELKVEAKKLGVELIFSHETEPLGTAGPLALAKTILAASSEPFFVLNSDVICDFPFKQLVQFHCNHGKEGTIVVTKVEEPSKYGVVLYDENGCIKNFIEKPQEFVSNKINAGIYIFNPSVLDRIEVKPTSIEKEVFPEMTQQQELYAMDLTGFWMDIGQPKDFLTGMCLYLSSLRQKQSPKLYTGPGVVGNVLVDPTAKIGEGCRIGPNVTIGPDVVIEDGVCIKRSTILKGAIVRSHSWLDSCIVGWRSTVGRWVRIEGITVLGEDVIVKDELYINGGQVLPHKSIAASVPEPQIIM
Non1, sequence (chain, as listed by the source): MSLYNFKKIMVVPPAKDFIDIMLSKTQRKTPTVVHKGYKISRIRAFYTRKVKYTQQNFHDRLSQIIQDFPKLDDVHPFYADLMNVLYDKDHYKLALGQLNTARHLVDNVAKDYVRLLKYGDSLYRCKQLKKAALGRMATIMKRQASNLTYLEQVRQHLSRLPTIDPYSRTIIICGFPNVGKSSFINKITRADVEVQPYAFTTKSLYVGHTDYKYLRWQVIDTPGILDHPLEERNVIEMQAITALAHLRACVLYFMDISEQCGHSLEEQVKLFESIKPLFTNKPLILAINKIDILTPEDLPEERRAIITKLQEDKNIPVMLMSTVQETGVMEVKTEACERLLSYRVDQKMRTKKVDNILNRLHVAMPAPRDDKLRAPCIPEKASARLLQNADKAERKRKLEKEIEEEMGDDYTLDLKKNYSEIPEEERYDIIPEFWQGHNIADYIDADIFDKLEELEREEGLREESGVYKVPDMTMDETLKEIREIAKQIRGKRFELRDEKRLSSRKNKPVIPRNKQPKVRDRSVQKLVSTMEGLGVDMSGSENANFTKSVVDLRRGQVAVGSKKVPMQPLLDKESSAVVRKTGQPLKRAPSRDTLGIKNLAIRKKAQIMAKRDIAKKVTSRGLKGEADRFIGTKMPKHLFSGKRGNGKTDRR
Pgi, sequence (chain, as listed by the source): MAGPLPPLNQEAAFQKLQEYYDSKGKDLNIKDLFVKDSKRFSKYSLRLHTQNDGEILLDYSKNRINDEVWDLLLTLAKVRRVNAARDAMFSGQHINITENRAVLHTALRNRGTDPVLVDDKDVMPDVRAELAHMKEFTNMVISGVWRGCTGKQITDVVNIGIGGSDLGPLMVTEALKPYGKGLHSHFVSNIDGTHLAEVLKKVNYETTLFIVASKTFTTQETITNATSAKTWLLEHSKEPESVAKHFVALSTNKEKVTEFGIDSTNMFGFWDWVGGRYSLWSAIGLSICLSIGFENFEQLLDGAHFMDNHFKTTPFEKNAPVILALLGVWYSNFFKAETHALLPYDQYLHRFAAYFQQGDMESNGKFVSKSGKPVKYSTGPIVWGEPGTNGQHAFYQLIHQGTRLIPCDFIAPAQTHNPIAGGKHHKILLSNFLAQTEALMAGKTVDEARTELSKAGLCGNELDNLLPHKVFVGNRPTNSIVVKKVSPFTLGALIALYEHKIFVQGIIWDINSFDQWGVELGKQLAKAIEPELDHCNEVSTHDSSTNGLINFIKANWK
Srx, sequence (chain, as listed by the source): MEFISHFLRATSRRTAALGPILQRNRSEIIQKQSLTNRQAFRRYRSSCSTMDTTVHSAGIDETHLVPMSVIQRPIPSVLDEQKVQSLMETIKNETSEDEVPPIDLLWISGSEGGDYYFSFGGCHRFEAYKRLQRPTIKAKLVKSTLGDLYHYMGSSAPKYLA
Jon99Cii, sequence (chain, as listed by the source): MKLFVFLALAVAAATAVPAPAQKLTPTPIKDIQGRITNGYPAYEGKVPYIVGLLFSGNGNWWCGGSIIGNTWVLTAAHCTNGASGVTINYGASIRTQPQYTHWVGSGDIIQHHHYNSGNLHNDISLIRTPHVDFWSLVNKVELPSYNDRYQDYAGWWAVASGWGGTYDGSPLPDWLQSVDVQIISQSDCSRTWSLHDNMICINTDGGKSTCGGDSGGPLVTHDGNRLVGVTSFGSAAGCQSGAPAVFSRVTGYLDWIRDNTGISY
Cdk5, sequence (chain, as listed by the source): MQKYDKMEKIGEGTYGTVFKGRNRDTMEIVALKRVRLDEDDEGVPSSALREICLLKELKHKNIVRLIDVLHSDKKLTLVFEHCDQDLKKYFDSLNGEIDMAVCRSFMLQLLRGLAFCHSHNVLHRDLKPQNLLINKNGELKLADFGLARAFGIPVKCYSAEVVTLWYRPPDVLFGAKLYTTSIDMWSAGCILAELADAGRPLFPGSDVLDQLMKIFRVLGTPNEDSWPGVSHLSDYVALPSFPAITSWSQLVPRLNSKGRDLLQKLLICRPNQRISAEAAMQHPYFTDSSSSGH
RpL39, sequence (chain, as listed by the source): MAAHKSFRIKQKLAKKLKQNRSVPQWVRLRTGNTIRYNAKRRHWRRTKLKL

For RpL39, the MAPPIT interaction score [1] was -0.321 (inactive).

In the case of Cyp1, the MAPPIT interaction score [2] is reported as 0.063 (inactive) and the MAPPIT interaction score [3] is reported as 0.0293 (inactive).

In the case of Gmppb, the MAPPIT interaction score [4] is reported as 1.26 (inactive).

With DnaJ-1 the MAPPIT interaction score ([5]; MAPPIT configuration: N-C) was 1.44 (inactive) and the MAPPIT interaction score ([5]; MAPPIT configuration: N-N) was 0.787 (inactive).

In the case of Src42A, the MAPPIT interaction score [6] is reported as 1.25 (inactive).

For Pen, the MAPPIT interaction score ([7]; MAPPIT configuration: N-C) was 0.849 (inactive) and the MAPPIT interaction score ([7]; MAPPIT configuration: N-N) was 0.121 (inactive).

In the case of Hrb98DE, the MAPPIT interaction score [8] is reported as -0.403 (inactive) and the MAPPIT interaction score [9] is reported as -0.399 (inactive).

In the case of SmB, the MAPPIT interaction score [10] is reported as -0.24 (inactive), the MAPPIT interaction score [11] is reported as 0.0651 (inactive) and the MAPPIT interaction score [12] is reported as -0.029 (inactive).

For Dfd, the MAPPIT interaction score [13] was 0.749 (inactive).

In the case of Srx, the MAPPIT interaction score [14] is reported as -0.16 (inactive).

For mnb, the MAPPIT interaction score [15] was 1.38 (inactive).

For RfC4, the MAPPIT interaction score ([16]; MAPPIT configuration: N-C) was 3.58 (inactive) and the MAPPIT interaction score ([16]; MAPPIT configuration: N-N) was 6.38 (active).

With Jon99Cii the MAPPIT interaction score [17] was -0.28 (inactive).

Pgi was tested, and the MAPPIT interaction score [18] was -0.233 (inactive).

For Hsp83, the MAPPIT interaction score [19] was 0.266 (inactive).

With Cdk5 the MAPPIT interaction score [20] was -0.4 (inactive).

In the case of Non1, the MAPPIT interaction score [21] is reported as 0.589 (inactive).

Source: the supplement of paper PMC10105736
